# ± gives the standard deviation of the averaged measurements. The full data set covers some 6,200 targets. This sample favours those with the largest changes.
# Key:
# Assay in all cases: NP40-soluble protein abundance relative to vehicle (solubility fold change) (ratio); higher = more soluble protein in presence of AMP-PNP
# [1] = molecular target: T1, A0A087WXD1|Q96T83 (UniProt Q96T83)
# T1 sequence (whole entry): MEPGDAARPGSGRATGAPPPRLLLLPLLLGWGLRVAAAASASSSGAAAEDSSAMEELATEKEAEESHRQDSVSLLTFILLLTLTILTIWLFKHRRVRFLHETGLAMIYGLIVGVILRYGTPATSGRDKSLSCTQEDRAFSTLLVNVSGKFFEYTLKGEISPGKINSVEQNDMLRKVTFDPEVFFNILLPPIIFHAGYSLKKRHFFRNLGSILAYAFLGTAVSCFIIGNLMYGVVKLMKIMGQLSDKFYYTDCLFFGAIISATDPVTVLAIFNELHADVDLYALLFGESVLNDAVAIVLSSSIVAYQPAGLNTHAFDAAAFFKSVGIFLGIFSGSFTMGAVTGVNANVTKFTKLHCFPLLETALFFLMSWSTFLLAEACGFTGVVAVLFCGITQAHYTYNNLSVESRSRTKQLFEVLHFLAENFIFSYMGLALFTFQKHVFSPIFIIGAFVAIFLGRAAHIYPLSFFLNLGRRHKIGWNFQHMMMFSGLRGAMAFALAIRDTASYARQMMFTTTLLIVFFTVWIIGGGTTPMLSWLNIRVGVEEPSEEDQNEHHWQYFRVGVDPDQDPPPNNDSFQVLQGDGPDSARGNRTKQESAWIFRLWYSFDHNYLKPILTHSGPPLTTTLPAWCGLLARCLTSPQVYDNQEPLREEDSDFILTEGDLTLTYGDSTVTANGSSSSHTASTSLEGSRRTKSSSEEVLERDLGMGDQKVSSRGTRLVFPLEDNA
# Summary of the method: (§1)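 Across three independent experiments, values are fold changes against the detergent-processed vehicle for each replicate, based on vsn-normalised intensities. The samples were Jurkat crude lysate treated with eight concentrations (0.1 to 10 mM) for 10 min at room temperature and then 3 min at 37 °C. Lysate was solubilised with 0.8% NP40 and benzonase, ultracentrifuged, and the supernatant analysed by TMT-labelled LC-MS/MS.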
# [2] = molecular target: A0A087WY00|F8W6H6|Q9Y4I1|Q9Y4I1-2|G3V394|Q9Y4I1-3 (UniProt Q9Y4I1)
# Summary of the method: as §1
# [3] = molecular target: T2, A0A087WYG2|E9PFH7|Q9UPT6 (UniProt Q9UPT6)
# T2 sequence (whole entry): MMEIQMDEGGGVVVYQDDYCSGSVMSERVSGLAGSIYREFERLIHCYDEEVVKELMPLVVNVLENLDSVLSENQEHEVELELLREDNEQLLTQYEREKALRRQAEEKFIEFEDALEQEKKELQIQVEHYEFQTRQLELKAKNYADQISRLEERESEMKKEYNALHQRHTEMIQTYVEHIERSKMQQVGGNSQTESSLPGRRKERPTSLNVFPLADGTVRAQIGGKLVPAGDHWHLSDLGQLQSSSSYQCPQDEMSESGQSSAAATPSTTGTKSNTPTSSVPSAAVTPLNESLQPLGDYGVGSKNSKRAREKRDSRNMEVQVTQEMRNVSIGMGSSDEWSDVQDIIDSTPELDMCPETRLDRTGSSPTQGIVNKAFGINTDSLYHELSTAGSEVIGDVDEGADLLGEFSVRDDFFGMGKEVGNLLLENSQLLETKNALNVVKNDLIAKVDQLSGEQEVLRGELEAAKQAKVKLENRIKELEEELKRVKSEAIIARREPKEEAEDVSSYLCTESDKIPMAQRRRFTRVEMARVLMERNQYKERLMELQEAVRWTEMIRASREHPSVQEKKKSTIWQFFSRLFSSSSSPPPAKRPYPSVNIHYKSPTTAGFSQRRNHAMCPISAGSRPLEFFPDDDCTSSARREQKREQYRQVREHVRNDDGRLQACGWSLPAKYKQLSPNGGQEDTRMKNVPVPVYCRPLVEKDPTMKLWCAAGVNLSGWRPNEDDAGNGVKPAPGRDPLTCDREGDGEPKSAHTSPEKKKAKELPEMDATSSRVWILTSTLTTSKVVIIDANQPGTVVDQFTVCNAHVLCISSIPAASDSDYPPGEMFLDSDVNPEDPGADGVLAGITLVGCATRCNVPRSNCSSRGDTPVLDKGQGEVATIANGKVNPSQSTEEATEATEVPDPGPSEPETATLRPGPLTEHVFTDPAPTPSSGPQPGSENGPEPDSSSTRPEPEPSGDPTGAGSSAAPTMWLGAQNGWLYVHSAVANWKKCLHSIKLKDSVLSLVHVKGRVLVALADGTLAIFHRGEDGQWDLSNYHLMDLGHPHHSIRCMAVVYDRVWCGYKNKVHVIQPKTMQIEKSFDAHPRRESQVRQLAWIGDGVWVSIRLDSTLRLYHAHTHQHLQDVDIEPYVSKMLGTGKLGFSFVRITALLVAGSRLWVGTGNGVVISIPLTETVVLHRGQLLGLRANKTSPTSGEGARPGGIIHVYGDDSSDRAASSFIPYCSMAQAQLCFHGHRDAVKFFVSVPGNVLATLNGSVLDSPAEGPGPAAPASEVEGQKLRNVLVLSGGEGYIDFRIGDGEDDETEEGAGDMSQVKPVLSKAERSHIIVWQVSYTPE
# Summary of the method: as §1
# [4] = molecular target: T3, A0A087WYN9|Q7Z478 (UniProt Q7Z478)
# T3 sequence (whole entry): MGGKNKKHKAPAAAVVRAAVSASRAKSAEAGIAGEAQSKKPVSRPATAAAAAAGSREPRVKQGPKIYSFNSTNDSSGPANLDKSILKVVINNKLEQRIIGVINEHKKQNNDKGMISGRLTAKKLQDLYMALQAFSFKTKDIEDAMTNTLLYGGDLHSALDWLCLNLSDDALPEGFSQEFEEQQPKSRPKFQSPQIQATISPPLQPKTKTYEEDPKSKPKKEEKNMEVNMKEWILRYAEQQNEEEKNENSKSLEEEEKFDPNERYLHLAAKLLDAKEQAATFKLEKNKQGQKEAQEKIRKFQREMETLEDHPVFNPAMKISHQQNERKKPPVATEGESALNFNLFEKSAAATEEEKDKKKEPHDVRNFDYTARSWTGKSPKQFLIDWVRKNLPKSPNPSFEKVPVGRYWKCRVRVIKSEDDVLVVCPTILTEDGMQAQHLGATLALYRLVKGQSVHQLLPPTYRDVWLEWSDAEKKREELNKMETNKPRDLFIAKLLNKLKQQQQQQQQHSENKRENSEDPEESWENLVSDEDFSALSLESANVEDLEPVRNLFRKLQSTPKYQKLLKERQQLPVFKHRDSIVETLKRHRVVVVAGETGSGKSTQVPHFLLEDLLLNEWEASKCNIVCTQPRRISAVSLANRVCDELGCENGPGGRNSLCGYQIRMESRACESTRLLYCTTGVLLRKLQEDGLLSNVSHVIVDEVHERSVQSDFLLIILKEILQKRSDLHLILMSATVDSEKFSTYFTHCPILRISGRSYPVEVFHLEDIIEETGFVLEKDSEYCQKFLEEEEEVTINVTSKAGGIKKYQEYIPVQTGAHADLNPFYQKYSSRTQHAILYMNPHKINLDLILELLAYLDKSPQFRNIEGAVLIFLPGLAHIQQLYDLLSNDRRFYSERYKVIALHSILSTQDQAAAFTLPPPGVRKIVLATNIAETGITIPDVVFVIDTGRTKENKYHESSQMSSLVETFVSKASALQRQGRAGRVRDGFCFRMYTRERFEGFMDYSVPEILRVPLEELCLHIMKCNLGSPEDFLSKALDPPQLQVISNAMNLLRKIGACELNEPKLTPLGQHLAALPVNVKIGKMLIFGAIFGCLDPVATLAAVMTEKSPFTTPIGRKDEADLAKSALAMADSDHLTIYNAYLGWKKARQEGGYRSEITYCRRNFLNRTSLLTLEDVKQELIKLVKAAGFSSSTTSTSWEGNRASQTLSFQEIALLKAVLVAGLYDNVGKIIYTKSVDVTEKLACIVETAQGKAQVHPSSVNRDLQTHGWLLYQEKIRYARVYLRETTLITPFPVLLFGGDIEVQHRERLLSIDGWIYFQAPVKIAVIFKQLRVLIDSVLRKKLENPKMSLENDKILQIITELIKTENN
# Summary of the method: as §1
# [5] = tested on: A0A087WZ62
# Summary of the method: as §1
# [6] = molecular target: T4, A0A087X0V5|P29728|P29728-2 (UniProt P29728)
# T4 sequence (whole entry): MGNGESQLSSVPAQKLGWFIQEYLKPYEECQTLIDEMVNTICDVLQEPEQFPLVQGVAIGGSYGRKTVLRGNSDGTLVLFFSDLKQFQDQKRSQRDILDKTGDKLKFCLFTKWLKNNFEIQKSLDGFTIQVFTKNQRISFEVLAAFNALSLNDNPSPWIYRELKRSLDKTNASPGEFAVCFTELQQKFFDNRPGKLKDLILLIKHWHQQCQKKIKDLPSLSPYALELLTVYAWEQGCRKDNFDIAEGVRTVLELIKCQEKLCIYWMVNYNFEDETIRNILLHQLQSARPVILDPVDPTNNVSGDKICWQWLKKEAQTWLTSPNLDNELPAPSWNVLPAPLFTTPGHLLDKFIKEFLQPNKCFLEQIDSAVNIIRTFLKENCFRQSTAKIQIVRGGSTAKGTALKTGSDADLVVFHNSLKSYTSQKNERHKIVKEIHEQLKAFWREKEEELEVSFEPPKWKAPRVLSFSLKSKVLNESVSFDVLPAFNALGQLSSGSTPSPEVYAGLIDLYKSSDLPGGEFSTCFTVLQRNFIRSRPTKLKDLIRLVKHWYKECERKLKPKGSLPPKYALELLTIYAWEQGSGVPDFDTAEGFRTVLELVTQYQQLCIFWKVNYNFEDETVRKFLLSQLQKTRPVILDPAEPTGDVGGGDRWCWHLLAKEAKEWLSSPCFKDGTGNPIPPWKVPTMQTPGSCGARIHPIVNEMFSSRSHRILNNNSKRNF
# Summary of the method: as §1
# [7] = molecular target: A0A087X1K6|H0YK05|Q9Y2Y9 (UniProt Q9Y2Y9)
# Summary of the method: as §1
# [8] = molecular target: A0A087X1Z1|A0A0G2JPW5|A0A0G2JQX1|A0A0G2JSA7|Q96RT8|Q96RT8-2 (UniProt Q96RT8)
# Summary of the method: as §1
# [9] = molecular target: A0A096LP25|Q2M2I8|Q2M2I8-2 (UniProt Q2M2I8)
# Summary of the method: as §1
# A0A087WY00|F8W6H6|Q9Y4I1|Q9Y4I1-2|G3V394|Q9Y4I1-3, sequence (Q9Y4I1 whole entry, one chain of several): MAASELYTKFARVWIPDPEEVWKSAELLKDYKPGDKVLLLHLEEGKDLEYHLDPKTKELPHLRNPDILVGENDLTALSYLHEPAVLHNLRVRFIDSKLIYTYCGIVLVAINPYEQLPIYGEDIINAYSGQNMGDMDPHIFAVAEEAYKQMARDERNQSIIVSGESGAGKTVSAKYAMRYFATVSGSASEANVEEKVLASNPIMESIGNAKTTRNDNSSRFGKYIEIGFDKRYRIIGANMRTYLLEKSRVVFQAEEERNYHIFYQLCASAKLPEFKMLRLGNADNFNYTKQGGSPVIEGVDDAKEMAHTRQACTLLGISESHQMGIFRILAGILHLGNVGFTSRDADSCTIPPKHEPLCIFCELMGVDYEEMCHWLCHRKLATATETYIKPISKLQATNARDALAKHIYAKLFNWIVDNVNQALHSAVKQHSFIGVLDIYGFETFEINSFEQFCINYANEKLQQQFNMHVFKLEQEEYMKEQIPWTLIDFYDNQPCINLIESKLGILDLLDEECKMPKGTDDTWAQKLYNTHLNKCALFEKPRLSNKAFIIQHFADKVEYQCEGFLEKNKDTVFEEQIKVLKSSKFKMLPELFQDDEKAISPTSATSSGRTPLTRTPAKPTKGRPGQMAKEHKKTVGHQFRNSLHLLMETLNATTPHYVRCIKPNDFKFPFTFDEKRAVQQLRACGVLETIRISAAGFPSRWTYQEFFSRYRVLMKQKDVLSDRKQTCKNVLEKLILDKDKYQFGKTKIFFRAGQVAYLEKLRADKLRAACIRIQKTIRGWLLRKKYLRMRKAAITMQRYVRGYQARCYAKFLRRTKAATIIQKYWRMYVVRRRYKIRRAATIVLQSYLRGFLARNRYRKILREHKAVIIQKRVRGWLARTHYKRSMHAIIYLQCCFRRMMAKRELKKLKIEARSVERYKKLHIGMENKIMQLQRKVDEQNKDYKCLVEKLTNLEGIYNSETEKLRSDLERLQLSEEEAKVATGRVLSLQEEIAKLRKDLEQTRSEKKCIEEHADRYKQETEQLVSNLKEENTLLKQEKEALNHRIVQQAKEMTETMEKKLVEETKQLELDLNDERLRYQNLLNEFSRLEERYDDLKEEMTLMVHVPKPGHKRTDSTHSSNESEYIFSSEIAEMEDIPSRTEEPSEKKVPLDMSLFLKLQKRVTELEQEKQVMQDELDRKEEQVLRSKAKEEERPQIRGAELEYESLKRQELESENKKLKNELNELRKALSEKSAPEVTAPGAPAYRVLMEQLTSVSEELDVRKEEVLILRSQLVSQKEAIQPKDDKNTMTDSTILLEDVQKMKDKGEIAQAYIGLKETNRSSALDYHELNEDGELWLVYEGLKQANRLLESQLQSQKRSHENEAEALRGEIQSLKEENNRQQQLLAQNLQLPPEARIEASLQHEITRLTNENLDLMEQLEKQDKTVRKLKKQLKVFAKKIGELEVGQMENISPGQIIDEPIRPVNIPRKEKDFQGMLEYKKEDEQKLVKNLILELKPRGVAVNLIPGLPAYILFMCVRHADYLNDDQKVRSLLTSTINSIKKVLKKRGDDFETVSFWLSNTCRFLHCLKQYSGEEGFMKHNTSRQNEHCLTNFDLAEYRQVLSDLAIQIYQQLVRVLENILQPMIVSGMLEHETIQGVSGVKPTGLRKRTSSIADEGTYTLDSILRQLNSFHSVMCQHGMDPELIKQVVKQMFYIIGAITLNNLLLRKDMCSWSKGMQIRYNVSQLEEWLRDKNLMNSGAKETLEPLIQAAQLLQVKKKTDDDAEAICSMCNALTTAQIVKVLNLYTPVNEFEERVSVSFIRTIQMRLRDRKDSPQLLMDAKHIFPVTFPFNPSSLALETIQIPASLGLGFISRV
# A0A096LP25|Q2M2I8|Q2M2I8-2, sequence (Q2M2I8 whole entry, looked up, one chain of several): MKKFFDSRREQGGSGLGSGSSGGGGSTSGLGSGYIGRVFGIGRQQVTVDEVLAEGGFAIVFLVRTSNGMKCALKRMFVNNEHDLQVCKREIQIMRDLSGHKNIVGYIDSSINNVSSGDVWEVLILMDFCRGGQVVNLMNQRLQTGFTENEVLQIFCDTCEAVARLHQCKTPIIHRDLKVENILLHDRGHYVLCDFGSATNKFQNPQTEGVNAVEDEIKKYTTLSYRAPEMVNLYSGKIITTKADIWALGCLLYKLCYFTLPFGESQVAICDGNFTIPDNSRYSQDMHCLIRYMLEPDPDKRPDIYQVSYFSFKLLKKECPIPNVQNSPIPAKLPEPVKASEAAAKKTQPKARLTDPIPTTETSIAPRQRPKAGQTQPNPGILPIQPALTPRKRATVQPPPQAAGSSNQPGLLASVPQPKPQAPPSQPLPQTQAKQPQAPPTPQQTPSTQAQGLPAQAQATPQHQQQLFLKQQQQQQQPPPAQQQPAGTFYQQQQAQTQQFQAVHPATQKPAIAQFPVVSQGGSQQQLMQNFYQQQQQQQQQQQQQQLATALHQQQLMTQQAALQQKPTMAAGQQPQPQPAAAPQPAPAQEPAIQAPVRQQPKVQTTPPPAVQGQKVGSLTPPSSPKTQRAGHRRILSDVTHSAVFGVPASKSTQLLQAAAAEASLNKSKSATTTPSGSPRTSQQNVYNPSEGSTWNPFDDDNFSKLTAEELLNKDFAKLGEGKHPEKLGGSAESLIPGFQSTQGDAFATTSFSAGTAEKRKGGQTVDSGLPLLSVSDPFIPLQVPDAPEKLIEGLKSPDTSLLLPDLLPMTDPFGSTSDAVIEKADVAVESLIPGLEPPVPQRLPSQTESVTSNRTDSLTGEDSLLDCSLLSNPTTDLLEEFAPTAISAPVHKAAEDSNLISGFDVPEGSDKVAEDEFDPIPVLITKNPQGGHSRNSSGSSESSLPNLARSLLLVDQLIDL
# A0A087X1K6|H0YK05|Q9Y2Y9, sequence (Q9Y2Y9 whole entry, one chain of several): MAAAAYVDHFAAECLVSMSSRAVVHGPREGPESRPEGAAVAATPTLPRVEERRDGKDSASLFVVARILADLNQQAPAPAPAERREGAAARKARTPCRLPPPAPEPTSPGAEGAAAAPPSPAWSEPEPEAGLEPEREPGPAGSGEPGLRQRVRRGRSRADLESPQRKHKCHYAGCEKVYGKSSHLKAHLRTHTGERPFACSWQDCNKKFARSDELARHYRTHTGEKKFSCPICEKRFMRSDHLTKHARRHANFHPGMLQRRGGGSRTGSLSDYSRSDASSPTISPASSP
# A0A087X1Z1|A0A0G2JPW5|A0A0G2JQX1|A0A0G2JSA7|Q96RT8|Q96RT8-2, sequence (Q96RT8 whole entry, one chain of several): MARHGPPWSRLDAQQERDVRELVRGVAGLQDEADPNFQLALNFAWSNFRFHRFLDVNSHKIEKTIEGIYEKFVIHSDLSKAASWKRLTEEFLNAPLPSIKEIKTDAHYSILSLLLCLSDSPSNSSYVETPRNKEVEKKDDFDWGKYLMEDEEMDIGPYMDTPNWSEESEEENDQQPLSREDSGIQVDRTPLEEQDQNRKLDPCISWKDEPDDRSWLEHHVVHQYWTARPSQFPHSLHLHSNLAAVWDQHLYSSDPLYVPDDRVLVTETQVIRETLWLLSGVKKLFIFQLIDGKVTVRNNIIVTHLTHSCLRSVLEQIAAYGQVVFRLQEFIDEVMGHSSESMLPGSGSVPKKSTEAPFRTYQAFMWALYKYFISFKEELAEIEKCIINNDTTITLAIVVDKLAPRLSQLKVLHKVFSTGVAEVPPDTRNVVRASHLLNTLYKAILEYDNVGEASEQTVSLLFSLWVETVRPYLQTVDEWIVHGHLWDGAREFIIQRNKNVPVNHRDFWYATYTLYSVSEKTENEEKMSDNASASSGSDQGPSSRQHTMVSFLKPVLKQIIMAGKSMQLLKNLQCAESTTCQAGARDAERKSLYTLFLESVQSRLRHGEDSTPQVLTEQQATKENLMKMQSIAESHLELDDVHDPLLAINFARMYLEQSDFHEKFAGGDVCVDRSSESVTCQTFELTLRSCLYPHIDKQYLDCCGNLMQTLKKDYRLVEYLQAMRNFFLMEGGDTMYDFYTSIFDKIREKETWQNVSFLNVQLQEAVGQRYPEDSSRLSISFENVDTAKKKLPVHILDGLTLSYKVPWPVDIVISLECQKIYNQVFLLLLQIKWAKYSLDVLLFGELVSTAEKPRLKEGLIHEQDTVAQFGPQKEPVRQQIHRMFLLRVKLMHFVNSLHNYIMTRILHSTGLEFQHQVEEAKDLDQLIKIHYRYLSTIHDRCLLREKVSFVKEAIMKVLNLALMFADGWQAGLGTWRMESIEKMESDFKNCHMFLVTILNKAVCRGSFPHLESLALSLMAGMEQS
smiles,measurement,setting,value
Nc1ncnc2c1ncn2[C@@H]1O[C@H](COP(=O)(O)OP(=O)(O)NP(=O)(O)O)[C@@H](O)[C@H]1O [adenylyl imidodiphosphate],NP40-soluble protein abundance,[1]; concentration: 1mM,0.971 ± 0.05
same,NP40-soluble protein abundance,[1]; concentration: 2mM,0.973 ± 0.015
same,NP40-soluble protein abundance,[1]; concentration: 4mM,0.958 ± 0.033
same,NP40-soluble protein abundance,[1]; concentration: 6mM,0.948 ± 0.038
same,NP40-soluble protein abundance,[1]; concentration: 8mM,0.935 ± 0.027
same,NP40-soluble protein abundance,[1]; concentration: 10mM,0.9324 ± 0.0081
same,NP40-soluble protein abundance,[2]; concentration: 1mM,1.9 ± 0.27
same,NP40-soluble protein abundance,[2]; concentration: 2mM,1.97 ± 0.29
same,NP40-soluble protein abundance,[2]; concentration: 4mM,2.07 ± 0.28
same,NP40-soluble protein abundance,[2]; concentration: 6mM,2 ± 0.31
same,NP40-soluble protein abundance,[2]; concentration: 8mM,1.96 ± 0.29
same,NP40-soluble protein abundance,[2]; concentration: 10mM,2.01 ± 0.24
same,NP40-soluble protein abundance,[3]; concentration: 1mM,1.01 ± 0.034
same,NP40-soluble protein abundance,[3]; concentration: 2mM,1.03 ± 0.025
same,NP40-soluble protein abundance,[3]; concentration: 4mM,1.03 ± 0.025
same,NP40-soluble protein abundance,[3]; concentration: 6mM,0.988 ± 0.026
same,NP40-soluble protein abundance,[3]; concentration: 8mM,0.981 ± 0.022
same,NP40-soluble protein abundance,[3]; concentration: 10mM,1 ± 0.023
same,NP40-soluble protein abundance,[4]; concentration: 1mM,1.31 ± 0.067
same,NP40-soluble protein abundance,[4]; concentration: 2mM,1.49 ± 0.079
same,NP40-soluble protein abundance,[4]; concentration: 4mM,1.73 ± 0.18
same,NP40-soluble protein abundance,[4]; concentration: 6mM,1.9 ± 0.22
same,NP40-soluble protein abundance,[4]; concentration: 8mM,2.01 ± 0.24
same,NP40-soluble protein abundance,[4]; concentration: 10mM,2.1 ± 0.29
same,NP40-soluble protein abundance,[5]; concentration: 1mM,0.976 ± 0.026
same,NP40-soluble protein abundance,[5]; concentration: 2mM,0.963 ± 0.027
same,NP40-soluble protein abundance,[5]; concentration: 4mM,0.931 ± 0.022
same,NP40-soluble protein abundance,[5]; concentration: 6mM,0.952 ± 0.014
same,NP40-soluble protein abundance,[5]; concentration: 8mM,0.946 ± 0.028
same,NP40-soluble protein abundance,[5]; concentration: 10mM,0.936 ± 0.017
same,NP40-soluble protein abundance,[6]; concentration: 1mM,1.13 ± 0.0059
same,NP40-soluble protein abundance,[6]; concentration: 2mM,1.07 ± 0.091
same,NP40-soluble protein abundance,[6]; concentration: 4mM,1.26 ± 0.049
same,NP40-soluble protein abundance,[6]; concentration: 6mM,1.24 ± 0.086
same,NP40-soluble protein abundance,[6]; concentration: 8mM,1.358 ± 0.011
same,NP40-soluble protein abundance,[6]; concentration: 10mM,1.29 ± 0.02
same,NP40-soluble protein abundance,[7]; concentration: 1mM,0.998 ± 0.029
same,NP40-soluble protein abundance,[7]; concentration: 2mM,0.998 ± 0.03
same,NP40-soluble protein abundance,[7]; concentration: 4mM,0.971 ± 0.024
same,NP40-soluble protein abundance,[7]; concentration: 6mM,1.01 ± 0.016
same,NP40-soluble protein abundance,[7]; concentration: 8mM,0.991 ± 0.03
same,NP40-soluble protein abundance,[7]; concentration: 10mM,0.996 ± 0.0047
same,NP40-soluble protein abundance,[8]; concentration: 1mM,0.946 ± 0.021
same,NP40-soluble protein abundance,[8]; concentration: 2mM,1 ± 0.057
same,NP40-soluble protein abundance,[8]; concentration: 4mM,0.951 ± 0.032
same,NP40-soluble protein abundance,[8]; concentration: 6mM,0.972 ± 0.029
same,NP40-soluble protein abundance,[8]; concentration: 8mM,0.962 ± 0.018
same,NP40-soluble protein abundance,[8]; concentration: 10mM,0.96 ± 0.016
same,NP40-soluble protein abundance,[9]; concentration: 1mM,1.07 ± 0.02
same,NP40-soluble protein abundance,[9]; concentration: 2mM,1.11 ± 0.041
same,NP40-soluble protein abundance,[9]; concentration: 4mM,1.11 ± 0.026
same,NP40-soluble protein abundance,[9]; concentration: 6mM,1.09 ± 0.024
same,NP40-soluble protein abundance,[9]; concentration: 8mM,1.08 ± 0.02
same,NP40-soluble protein abundance,[9]; concentration: 10mM,1.11 ± 0.012
